DRD3 agonist: agonists of human D3 dopamine receptor; P35462; D3R DiscoveRx beta-arrestin cells, luminescence, 90 min; max activation, %; actives 0.58% (n = 410,000); in the data active means max activation above about 30%; further: 0% is about no effect
Target sequence (P35462 whole entry, looked up): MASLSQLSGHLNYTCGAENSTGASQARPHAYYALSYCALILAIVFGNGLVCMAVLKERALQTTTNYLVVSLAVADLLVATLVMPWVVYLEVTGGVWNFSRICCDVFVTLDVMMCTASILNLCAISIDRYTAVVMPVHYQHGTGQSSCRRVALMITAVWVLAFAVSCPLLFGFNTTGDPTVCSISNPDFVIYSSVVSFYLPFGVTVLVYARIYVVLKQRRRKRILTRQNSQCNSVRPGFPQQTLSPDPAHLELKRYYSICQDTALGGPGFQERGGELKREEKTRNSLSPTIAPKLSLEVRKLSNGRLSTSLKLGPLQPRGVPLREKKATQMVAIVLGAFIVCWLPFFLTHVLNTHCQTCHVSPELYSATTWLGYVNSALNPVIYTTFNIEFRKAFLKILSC
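Agonist-mode cell screen: cells plated at 1500/well and incubated overnight at 37 °C, then exposed to library compounds for 90 min at 37 °C. Detection reagent was added for 30–60 min at room temperature, and luminescence was read.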
HepG2 tox-1: counter-screen for TGF-b inhibitors: cytotoxicity in HepG2 cells. HepG2 CAGA-GFP viability, ATP luminescence, 18 h. Potency, µM (series often up to 46.1 µM), for the others: at the top dose activity change, negative = cytotoxicity, actives largely listed as cytotoxic. actives 0.76% (n = 410,000); further: potency means the concentration at half of the fitted maximal effect
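CellTiter-Glo luminescence gave cytotoxicity after 18 hours at 37 degrees C. The cells were HepG2 CAGA-GFP in 1% FBS DMEM, stimulated with 500 pg/mL TGF-beta after compound addition. %Activity was normalised to no-cell wells (complete cell-killing) and DMSO (no toxicity), and curves were fitted and classified.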
DRD3 antagonist: D3 dopamine receptor (human) antagonism. max response, negative = inhibition, %. actives 2.5% (n = 360,000). D3R cells, DiscoveRx beta-arrestin luminescence, antagonist mode; active compounds read low. AID 652054. P35462; in the data active means max response below about -50%; inconclusive means no clear call, values can overlap the other calls; further: on the % scale 0 is the no-effect control and ±100 the full control effect
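Cells plated overnight at 1500 cells/well, then exposed to library compounds with dopamine controls for 90 minutes at 37 degrees C. DiscoveRx reagent added for 30–60 minutes at room temperature; luminescence read, quantitative HTS format.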
TGFb SMAD3 inh: TGF-b pathway inhibition; HepG2 CAGA-GFP TGF-b/SMAD3 reporter, GFP fluorescence, 18 h; TGF-beta stimulated, 500 pg/mL final; Potency, µM (doses to about 46.1 µM), for the others: top-dose activity, negative = inhibition, actives largely listed as inhibitors; actives 1.2% (n = 410,000); further: potency means the concentration at half of the fitted maximal effect; on the % scale 0 is the no-effect control and ±100 the full control effect; nearly all actives have a fitted effect of over 65% in size
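Inhibition was scored as loss of TGF-beta-induced (500 pg/mL final, 18 hours, 37 degrees C) GFP in HEPG2 cells carrying a CAGA-GFP reporter, in DMEM with 1% FBS. Well GFP was summed per cell; Activity was normalised to unstimulated and stimulated DMSO wells, then concentration-response fitting.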
ATXN2 expr inh: ATXN2 expression inhibition; Potency, µM (top dose mostly 57 µM), inactives show top-dose activity change, negative = inhibition, usual class: inhibitors; HEK-293 ATXN2-luciferase reporter, luminescence, 24 h; actives 0.72% (n = 360,000); AID 1745845; further: potency means the concentration at half of the fitted maximal effect; on the % scale 0 is the no-effect control and ±100 the full control effect; nearly all actives have a fitted effect of over 55% in size
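qHTS (up to 57 uM final) was run with 24 h compound exposure of reporter cells at 37 °C. Each well was multiplexed: SteadyGlo luminescence measured ATXN2-luciferase expression after a fluorogenic Gly-Phe-AFC viability readout (25 uM final).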
ATXN viability: viability counter-screen for ATXN expression inhibitors | AID 651635 | S2 cells (HEK-293 line with an ATXN2-luciferase reporter) viability, CellTiter-Fluor protease fluorescence, 24 h | Potency, µM (doses to about 56.7 µM), usual class: cytotoxic | actives 0.49% (n = 400,000); further: potency means the concentration at half of the fitted maximal effect; nearly all actives have a fitted effect of over 40% in size
TGFb CAGA inh: confirmation of TGF-b signaling inhibitors in HepG2 reporter cells; Potency, µM (doses to about 46.1 µM), for inactives: at the top dose activity, negative = inhibition, usual class: inhibitors; actives 63% (n = 1,600); AID 720534; shares compounds with TGFb SMAD3 inh; HepG2 CAGA-GFP TGF-b reporter, GFP fluorescence, 18 h; cells stimulated with TGF-beta, 500 pg/mL; further: potency means the concentration at half of the fitted maximal effect; on the % scale 0 is the no-effect control and ±100 the full control effect; nearly all actives have a fitted effect of over 65% in size
HepG2 tox-2: toxic to HepG2 cells in TGF-b counterscreen | shares compounds with TGFb SMAD3 inh | HepG2 CAGA-GFP viability, ATP luminescence, 18 h; cells stimulated with TGF-beta, 500 pg/mL | Potency, µM (series often up to 46.1 µM), for the others: top-dose activity, negative = cytotoxicity, most hits filed as inhibitors | actives 27% (n = 1,600) | AID 720535; further: potency means the concentration at half of the fitted maximal effect; on the % scale 0 is the no-effect control and ±100 the full control effect; nearly all actives have a fitted effect of over 70% in size
TGFb CCL64 inh: blocks TGF-b signaling in CCL64 reporter cells | shares compounds with TGFb SMAD3 inh | AID 720536 | CCL64 CAGA-GFP reporter, TGF-b stimulated, GFP fluorescence, 18 h | Potency, µM (top dose mostly 46.1 µM), without a hit: at the highest dose activity, negative = inhibition, most hits filed as inhibitors | actives 41% (n = 1,600); further: potency means the concentration at half of the fitted maximal effect; nearly all actives have a fitted effect of over 65% in size
COP TGFb inh: TGF-b inhibition validated with COP promoter; AID 720537; Potency, µM (series often up to 46.1 µM), for inactives: at the top dose activity, negative = inhibition, hits mostly inhibitors; shares compounds with TGFb SMAD3 inh; actives 3% (n = 1,600); HepG2 COP-GFP TGF-b reporter, GFP fluorescence, 18 h; cells stimulated by added recombinant TGF-beta; further: potency means the concentration at half of the fitted maximal effect; nearly all actives have a fitted effect of over 70% in size
* = called active by the depositor; i = inactive; ? = inconclusive; . = no result shown. An excerpt weighted towards active compounds, which were near 4.7% of everything screened. Unless noted, the call rests on the fitted dose curve; in most records, active means well fitted curve in the direction sought with a large enough effect; inconclusive means small, poorly fitted or top-dose-only effect, or another doubt; inactive means no such curve, though single readings can be large; an effect the other way counts as inactive or inconclusive.

SMILES | DRD3 agonist | HepG2 tox-1 | DRD3 antagonist | TGFb SMAD3 inh | ATXN2 expr inh | ATXN viability | TGFb CAGA inh | HepG2 tox-2 | TGFb CCL64 inh | COP TGFb inh
COc1cccc(-c2noc(CCC(=O)N3CCN(c4cc(C)ccc4C)CC3)n2)c1 | 23.0 | -4.7% | 59.6 | ? | 0.0% | i | . | . | . | .
CCOc1ccccc1NC(=O)N1CCN(C)c2ncccc21 | 4.5 | -6.7% | . | -21.2% | -8.4% | ? | . | . | . | .
Cn1c(NCC2CCCCC2)nc2cc(-c3ccsc3)sc2c1=O | 3.8 | -16.4% | -50.5* | ? | -4.3% | i | 23.1µM* | ? | ? | 23.4%
CCOc1ccccc1/C=C/c1onc(C)c1S(=O)(=O)N1CCC(C(=O)N(CC)CC)CC1 | -14.6 | 4.7% | -18.8 | ? | . | ? | . | . | . | .
CCOc1ccc(NS(=O)(=O)c2ccc3[nH]cc(C(=O)NCc4ccccc4)c(=O)c3c2)cc1 | 3.9 | -24.9% | . | -11.5% | -1.9% | i | . | . | . | .
COC(=O)C[C@H]1c2cc(C(F)(F)F)ccc2S(=O)(=O)N1C1CCCCC1 | 8.3 | -3.7% | -6.0 | ? | -5.2% | i | . | . | . | .
Cc1ccc(-c2[nH]ncc2CNCc2ccccc2)cc1 | . | 9.3% | . | 0.8% | . | . | . | . | . | .
O=C(Nc1ccc(C(F)(F)F)cc1)N1CCN(c2ccnc3cc(Cl)ccc23)CC1 | -4.5 | 18.7% | -2.1 | 11.2µM* | ? | ? | 23.1µM* | ? | ? | 73.1%
CC1=C(C(=O)N(C(C)C)C(C)C)CC(CC(=O)NCCCCc2ccccc2)C(=O)N1Cc1ccc(F)cc1 (centres undefined) | 6.2 | 2.6% | 7.4 | 7.94µM* | ? | ? | ? | -6.0% | 23.1µM* | -4.3%
CC[C@H](C)C1OC(=O)[C@@H](C)[C@@H](CC)NC(=O)[C@H](C)N(C)C(=O)C(C)(C)C(=O)C(C)NC(=O)[C@H](Cc2ccc(OC)cc2)N(C)C(=O)[C@H](C(C)C)N(C)C(=O)CNC(=O)[C@H](CC(C)C)N(C)C(=O)CNC1=O (some centres undefined) | -5.1 | 4.0% | -11.4 | 0.501µM* | ? | ? | 1.03µM* | ? | 1.3µM* | 46.8%
CC1=C(C(=O)Nc2ccccc2)C(C(C)C)n2nc(SCc3ccccc3C)nc2N1 (centres undefined) | 6.7 | -1.5% | . | 1.3% | 13.0% | i | . | . | . | .
CC(=O)c1ccc(-c2cnc3c(NC=O)cc(-c4ccc(C(=O)N5CCOCC5)cc4)cn23)cc1 | 9.5 | -5.0% | 65.7 | ? | -25.9% | i | ? | ? | ? | 56.6%
CC(O)(C#Cc1ccc2c(c1)N(c1nc(N)ncc1Cl)CC2)c1nccs1 (centres undefined) | . | . | . | . | -16.7% | . | . | . | . | .
CC(C)(C)OC(=O)N1CCC(NC(=O)c2[nH]cnc2C(=O)Nc2ccccc2)CC1 | 7.0 | 5.6% | 20.9 | 12.6µM* | ? | ? | ? | ? | ? | 22.3%
CCC1CCCCN1S(=O)(=O)c1ccc(NC(=O)c2nc(S(C)(=O)=O)ncc2Cl)cc1 (centres undefined) | -29.3 | 3.98µM* | -17.5 | 4.47µM* | 15.8µM* | 12.6µM* | 3.66µM* | 6.51µM* | 2.06µM* | 9.2µM*
CC(=O)O[C@H]1C[C@H]2CC[C@@H]3[C@@H](CC[C@]4(C)[C@H](OC(C)=O)[C@H]([N+]5(C)CCCCC5)C[C@@H]34)[C@]2(C)C[C@H]1[N+]1(C)CCCCC1 | . | . | . | . | . | i | . | . | . | .
O=C(NCC1CC1)c1ccc(Nc2nc3ccc(Br)cc3[nH]2)cc1 | 26.5 | -27.4% | -28.1 | 10µM* | -20.0% | ? | ? | ? | ? | 52.2%
COc1cccc(-c2csc(NC3OC(=O)c4c3ccc(OC)c4OC)n2)c1 (centres undefined) | 2.0 | -22.9% | -1.9 | 11.2µM* | 80.9% | ? | 20.6µM* | -23.7% | ? | 21.8%
Cc1sc2ncnc(N3CCC(C(=O)N(C)CC(=O)Nc4ccc(Cl)c(C(F)(F)F)c4)CC3)c2c1C | 10.0 | -7.8% | 7.9 | 11.2µM* | ? | ? | 5.17µM* | ? | 9.2µM* | 59.4%
CCc1cc2c(=O)[nH]c(N3CCCC3)nc2s1 | 5.1 | 6.7% | 3.7 | 36.7% | 19.9% | i | . | . | . | .
CCC(=O)Nc1cccc(C(=O)/C=C/c2cc(Br)ccc2OC)c1 | -12.7 | 11.2µM* | -24.9 | 3.55µM* | 15.8µM* | 17.8µM* | 3.66µM* | 7.31µM* | 3.66µM* | ?
CC(C)C[C@H]1CNC(=S)N1C[C@H]1CCCN1C[C@H](Cc1ccccc1)N1C[C@H](Cc2ccc(O)cc2)N(CC2CCCCCC2)C1=S | 9.4 | -20.9% | 31.6 | 10µM* | ? | 15.8µM* | 18.4µM* | ? | ? | 35.5%
COc1cc2c(cc1OC)C(C)N(C(=O)c1cc(C)on1)CC2 (centres undefined) | 3.3 | 4.5% | 1.9 | 11.2µM* | 0.4% | ? | 7.31µM* | 1.5% | ? | ?
COc1ccc(C2CC(c3c(-c4ccccc4)c4cc(Cl)ccc4[nH]c3=O)=NN2S(C)(=O)=O)cc1OC (centres undefined) | -6.3 | -79.2% | 18.7 | 8.91µM* | -18.8% | i | ? | -1.3% | ? | 19.2%
CC1CCN(C(=O)c2[nH]cnc2C(=O)NCc2ccc(CNC(=O)OC(C)(C)C)cc2)CC1 | 2.6 | -7.5% | 18.0 | ? | -3.7% | i | ? | 6.1% | 0.3% | -5.8%
O=S(=O)(Nn1c(O)c(C=C2N=c3ccccc3=N2)sc1=S)c1ccccc1 | -4.9 | -55.8% | -19.8 | ? | . | ? | . | . | . | .
O=C(Oc1ccc(Cl)c2cccnc12)c1ccco1 | -40.3 | -51.9% | -138.1* | 8.91µM* | -19.6% | i | -1.9% | -14.7% | 22.1% | 4.1%
O=C(c1ccc(F)cc1)C(CN1CCOCC1)c1ccccc1 (centres undefined) | -10.9 | 17.8µM* | ? | 3.55µM* | ? | . | 7.31µM* | 16.4µM* | 3.66µM* | ?
Nc1[nH]c(=O)nc2nnsc12 | . | 7.1% | . | -1.1% | . | . | . | . | . | .
COc1ccc(-n2nc([N+](=O)[O-])c(=NCc3cccnc3)n2O)cc1 | -25.0 | -3.8% | 9.2 | 8.8% | 2.5% | ? | . | . | . | .

Screening data: PubChem BioAssay, National Center for Advancing Translational Sciences (NCATS)
